This note sets out measurements from PubChem BioAssay AID2216 (Broad Institute, 2009).

Among all 300,000 compounds or so, about 3,300 (1.1%) were called active. Inconclusive results (about 6%) are left out.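 The calls were made as follows: active = more than half of the replicate wells show a fall in the fluorescence ratio signal beyond about 16% (limit read from the data, passing the limit was not always enough); inconclusive = exactly half of the replicate wells pass the set limit; inactive = fewer than half of replicates pass the limit.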 The sample as a whole holds a higher share of actives than the screen did.

For the assay, the system named is Ran GTPase (GTP-bound) - importin-beta complex. As to the kind of experiment: disruptors of Ran-importin-beta complex formation – biochemical, FRET, CFP-Ran, YFP-importin-beta, homogeneous, primary screen (AID 2216).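 Also: 0% = DMSO wells and 100% = Ran loaded with GDP instead of GTP.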 Particulars: cell-free CFP-Ran/YFP-importin-beta FRET ratio; stronger effect = higher value; concentration not given here.
Turning to `CCOC(=O)c1cc2cc3ccccc3cc2oc1=O`, the inhibition (usually the drop in the measured response relative to a control, in per cent) was 3.3% (inactive).

Turning to `O=C(COC(=O)CNS(=O)(=O)c1ccc(F)c(F)c1F)NC1CCCC1`, the inhibition is -1.07% (inactive).

Consider `Cc1onc(-c2ccccc2Cl)c1C(=O)N(Cc1ccc(N(C)C)cc1)C(C)C`, for which the inhibition was -1.47% (inactive).

Turning to `CCOC(=O)c1c(NC(=S)Nc2ccccc2C)sc2c1CCC2`, the inhibition is -2.16% (inactive).

Take `COc1ccc(C(=O)C[n+]2ccc(N)c(C)c2C)cc1`: the inhibition is 26.2% (active).

In the case of `COc1ccc(C2C(C#N)=C(N)Oc3cc(N)ccc32)cc1OC` (configuration not stated), the inhibition is 70.8% (active).

As for `O=C(COC(=O)/C=C/c1ccc(OC(F)F)cc1)NC1CCCCC1`, the inhibition is -7.27% (inactive).

For the compound `CCOC(=O)c1ccccc1NC(=O)c1c(N)n(C)c(=O)[nH]c1=O`, the inhibition is -1.23% (inactive).

For the compound `Cc1cc(/C=N/Nc2ccc([N+](=O)[O-])cn2)c(C)n1-c1cccc(C(=O)O)c1`, the inhibition is -1.11% (inactive).

In the case of `CC(C)(C)Oc1ccccc1Nc1nc(NCCO)nc(N2CCCC2)n1`, the inhibition is -2.11% (inactive).

Consider `Cc1ccc(C)c(-c2nnc(NC(=O)CS(=O)(=O)c3ccccc3)o2)c1`, for which the inhibition was -0.829% (inactive).

Regarding `O=C(NCc1ccncc1)c1ccc(NS(=O)(=O)c2cccc([N+](=O)[O-])c2)cc1`, the inhibition was 3.31% (inactive).

With `Cc1c(C)n2c(SCC(=O)NC3CCCC3)nnc2[nH]c1=O`, the inhibition is 1.36% (inactive).

For the compound `Oc1ccc(N=Cc2sc3ccccc3c2Cl)cc1`, the inhibition was 5.46% (inactive).

As to `COc1ccc(N=C(C)c2sc3ccccc3c2O)cc1`, the inhibition was 39.4% (active).

Consider `COCCN1C2=C(COC(C)(C)C2)C(=S)NC1c1ccccc1` (configuration not stated), for which the inhibition was 18.1% (active).

Consider `C=CCSc1nnc2c(n1)-c1cccc3cccc-2c13`, for which the inhibition was 6.48% (inactive).

For `Cc1cc(Nc2ccccc2)n(C(=O)c2ccc(N)cc2)n1`, the inhibition was 11.7% (inactive).

For the compound `COc1ccc(CCn2c(=N)c(C(=O)NCC3CCCO3)cc3c(=O)n4cccc(C)c4nc32)cc1OC` (configuration not stated), the inhibition was 0.0539% (inactive).

`Cc1ccc(NC(=O)CN2CCc3ccccc3C2)cc1`: the inhibition was -0.397% (inactive).

Regarding `COc1ccc(-c2cc(C(=O)N(C)CC(=O)Nc3ccccc3Cl)c3ccccc3n2)cc1OC`, the inhibition is 0.526% (inactive).

Take `COc1ccc(C(CNC(=O)c2cccc(S(=O)(=O)Nc3ccccc3Cl)c2)N2CCOCC2)cc1` (configuration not stated): the inhibition was 10.7% (inactive).

As for `COc1cc(C2C(C#N)=C(N)Oc3n[nH]c(-c4ccccn4)c32)cc(OC)c1OC` (configuration not stated), the inhibition was -0.727% (inactive).

Take `CCOc1ccccc1NC(=O)c1cccnc1`: the inhibition was -0.62% (inactive).

In the case of `Cn1nccc1CNC(=O)c1ccnn1C`, the inhibition is -4.46% (inactive).

With `Cc1ccc(-n2nc3cc(Cl)c(NC(=O)c4ccco4)cc3n2)cc1`, the inhibition was -2.85% (inactive).

For the compound `CCOC(=O)c1cc2ccccc2n1CC(=O)c1ccccc1`, the inhibition is -1.27% (inactive).

For `O=C(CSc1ccc(-c2ccc(-n3cccn3)cc2)nn1)Nc1ccc([N+](=O)[O-])cc1`, the inhibition is -0.399% (inactive).

For `O=C(NNc1c2ccccc2nc2ccccc12)c1cc2ccccc2cc1O`, the inhibition was 46.1% (active).

As for `CC(C)N(Cc1ccccc1)C(=O)COC(=O)c1ccccc1SCC(=O)N1CCCC1`, the inhibition is -1.94% (inactive).

`COc1ccc(CNC(=O)C2(CC3CC(c4ccccc4)=NO3)CCN(C(=O)c3cccc(O)c3)CC2)cc1` (configuration not stated): the inhibition is 5.15% (inactive).

Take `COC(=O)c1ccc(C(=O)OC)c(NC(=S)N2CCN(c3ccc(F)cc3)CC2)c1`: the inhibition is 6.98% (inactive).

As for `Cc1ccc(NC(=S)NCCN2CCOCC2)cc1`, the inhibition is 18% (active).

For `COc1ccc2oc(C(=O)NCc3ccco3)c(C)c2c1`, the inhibition is -0.417% (inactive).

For `Cc1ccc(C)c(OCCC(=O)OCC(=O)c2ccc3c(c2)NC(=O)CO3)c1`, the inhibition is 0.406% (inactive).

As for `COC(=O)C1=CN(Cc2ccc(OC)cc2)C=C(C(=O)OC)C1c1ccc(O)c(OC)c1`, the inhibition is 18.3% (active).

`COC(=O)Cc1cc(=O)n(-c2nc3ccccc3s2)[nH]1`: the inhibition was 18.9% (active).

Consider `CC(=O)N[C@H]1[C@H]([C@H](O)[C@H](O)CO)OC(C(=O)O)=C[C@@H]1O`, for which the inhibition was 1.4% (inactive).

`O=C(NNC(=O)c1ccc(-c2ccccc2)cc1)Nc1ccccc1`: the inhibition was 2.69% (inactive).

Regarding `Cn1c(=O)c(Sc2ccc(Cl)cc2)c(O)c2ccccc21`, the inhibition was -0.611% (inactive).

As for `Cc1cccc2cc(C#N)c(N3CCCC3)nc12`, the inhibition is 39.6% (active).

In the case of `CC(OC(=O)CNC(=O)c1ccco1)C(=O)Nc1ccc(Cl)cn1` (configuration not stated), the inhibition is 0.318% (inactive).

On to `CCCNC(=O)CCn1cc(-c2ccc(OC)cc2)nc1CCN`, for which the inhibition was -0.23% (inactive).

In the case of `CCOC(=O)c1cc(NC(=O)c2cccnc2)ccn1`, the inhibition is -2.83% (inactive).

Consider `COc1ccccc1OCC(=O)Nc1ccccc1C(=O)NC1CC1`, for which the inhibition is -1.85% (inactive).

For the compound `CCOC(=O)C1(Cc2cccc(OC)c2)CCN(C(C)COC)CC1` (configuration not stated), the inhibition was 7.78% (inactive).

As for `O=C(COC(=O)c1ccccn1)NNC(=O)c1ccc([N+](=O)[O-])cc1`, the inhibition was 4.26% (inactive).

Turning to `O=C(NNC(=O)c1cccnc1)Nc1ccccc1`, the inhibition was -0.622% (inactive).

On to `Cc1cccc(C2c3[nH]c4ccccc4c3CCN2C(=O)c2cc(-c3cccn3C)n[nH]2)n1` (configuration not stated), for which the inhibition was 21.1% (active).

Turning to `Cc1cc(NC(C)C)n2c(nc3ccccc32)c1C#N`, the inhibition was -3.25% (inactive).

Turning to `Cc1c(C(=O)Nc2cccc(Cl)c2)cn2c(nc3ccccc32)c1C#N`, the inhibition is 10.5% (inactive).

Regarding `O=C(Nc1ccc2nc3n(c(=O)c2c1)CCCCC3)c1ccccc1Cl`, the inhibition is -0.768% (inactive).

For the compound `Cc1cc(C)c(S(=O)(=O)NCC(c2ccc3c(c2)OCO3)N2CCOCC2)c(C)c1` (configuration not stated), the inhibition was 2.24% (inactive).

For the compound `COc1ccccc1C(=O)NCCC(=O)NN1C(=O)NC2(CCCCC2)C1=O`, the inhibition was -3.94% (inactive).

On to `COc1ccccc1CCC(=O)OCC(=O)N1CCN(S(=O)(=O)c2ccc(C)cc2C)CC1`, for which the inhibition is -0.0627% (inactive).

Regarding `COc1ccc(/C=N/Nc2cc(N3CCOCC3)nc(C)n2)c(OC)c1`, the inhibition is -3.31% (inactive).

As to `Cc1c(CC(=O)NCCCCCC(=O)O)c(=O)oc2cc3occ(-c4ccccc4)c3cc12`, the inhibition was 3.1% (inactive).

As to `CCCNC(=O)c1onc(CSc2ccc(F)cc2)c1C(=O)NC(C)C`, the inhibition is -1.02% (inactive).

In the case of `O=C(CSc1nc(=O)n2ccccc2n1)Nc1ccc2c(c1)OCCO2`, the inhibition is 0.244% (inactive).

Consider `COc1cc(-c2nnc(NC(=O)C3=COCCO3)o2)cc(OC)c1OC`, for which the inhibition is -0.69% (inactive).

On to `Cc1cc(NCc2ccco2)n2c(nc3ccccc32)c1C#N`, for which the inhibition is 102% (active).

Consider `O=C(Nc1ccccc1-c1ccccc1)c1cccs1`, for which the inhibition was 22.1% (active).

As for `O=C(NC1CC1)C1=C[C@H](c2coc3ccccc3c2=O)C[C@H](OCCCCO)O1`, the inhibition was 8.31% (inactive).

For the compound `COC(=O)c1ccc(S(=O)(=O)NCc2ccccc2)n1C`, the inhibition was -3.7% (inactive).

For `CCC1(c2ccccc2)NC(=O)N(CC(=O)c2ccc3c(c2)OCO3)C1=O` (configuration not stated), the inhibition was 1.92% (inactive).

Consider `CC(=O)c1cc(C#N)c(N2CCCCC2)nc1C`, for which the inhibition was 2.36% (inactive).

`O=C(CCCCO)c1ccc(O)c(Cl)c1`: the inhibition is -9.87% (inactive).

`CCC(c1nnc(SCC(=O)NNC(=O)c2ccccc2)n1Cc1ccccc1)N(C)C` (configuration not stated): the inhibition was -5.06% (inactive).

`O=C(N/N=C/c1ccccn1)c1ccc(S(=O)(=O)N2CCCCCC2)cc1`: the inhibition is 3.77% (inactive).

With `COc1ccc(Nc2ncnc3sc(C)cc23)cc1`, the inhibition was -4.52% (inactive).

As to `CSCCC(NC(=O)c1ccco1)C(=O)Nc1cc(C)ccn1` (configuration not stated), the inhibition is -2.09% (inactive).

For the compound `COc1cc(/C=N\Nc2ccc([N+](=O)[O-])cn2)ccc1OCC(=O)O`, the inhibition was 69.7% (active).

With `CN(C(=O)c1cc2c(=O)n3ccccc3nc2s1)C1CCCCC1`, the inhibition is 2.4% (inactive).

For the compound `CC(C)(C)c1ccc(C(=O)NCCn2c(N)c(C#N)c3nc4ccccc4nc32)cc1`, the inhibition was 82.8% (active).

With `CCOC(=O)c1cc(C#N)c(N2CCCCC2)nc1-c1ccccc1`, the inhibition is -3.84% (inactive).

As for `O=C1CC2(CCCC2)Oc2ccc(Cl)cc21`, the inhibition was -0.936% (inactive).

In the case of `COc1ccc(N=Nc2ccc(O)c(P(=O)(c3ccccc3)c3ccccc3)c2)cc1`, the inhibition was -0.168% (inactive).

Consider `CC(OC(=O)CNC(=O)c1ccc(Cl)c([N+](=O)[O-])c1)C(=O)NCc1ccco1` (configuration not stated), for which the inhibition is 5.87% (inactive).

Take `CC(=O)Cc1nsc(NC(=O)c2ccc(Cl)cc2Cl)n1`: the inhibition was 1.86% (inactive).

On to `CCOc1ccc(C(=O)NCCCN2CCCC2=O)cc1`, for which the inhibition was 3% (inactive).

For the compound `Cn1c(SCC(=O)c2ccccc2)ncc(C(=O)Nc2ccc(F)cc2)c1=O`, the inhibition is 0.558% (inactive).

For `CNC(C)C#Cc1ccc2sc3cc(OC)c(OC)cc3c(=O)c2c1` (configuration not stated), the inhibition was 38.7% (active).

Turning to `Cc1ccc(OCC(=O)Oc2ccccc2[N+](=O)[O-])cc1`, the inhibition was 0.472% (inactive).

Take `COc1ccc(CNc2nnnn2C)cc1`: the inhibition was 0.267% (inactive).

With `O=C(NCCC1CCCCN1S(=O)(=O)c1ccccc1)C(=O)NCC1CCCO1` (configuration not stated), the inhibition was 1.16% (inactive).

For the compound `O=C(CCl)NNc1nc(-c2ccccc2)c2cc(Cl)ccc2n1`, the inhibition is -0.54% (inactive).

Turning to `C/C=C/c1ccc(OCC(=O)OCC(=O)Nc2c(C)nn(-c3ccccc3)c2C)c(OC)c1`, the inhibition was 1.88% (inactive).

As to `O=C(Cc1ccc(Br)cc1)NCCc1ccccc1`, the inhibition was 5.4% (inactive).

For the compound `CN(C)/C=C1\C=C(c2ccccc2)OC1=O`, the inhibition was -3.27% (inactive).

In the case of `Cc1ccc(C(=O)NCCN2CCOCC2)cc1C`, the inhibition is -1.81% (inactive).

For the compound `CCOC(=O)C1CCN(Cc2c(C(=O)N3CCOCC3)nc3c(C)cccn23)CC1`, the inhibition is -0.645% (inactive).

Take `COc1ccc2nc(N3CCCC(O)C3)c(C#N)cc2c1` (configuration not stated): the inhibition is 57.2% (active).
